The source of these data is PubChem BioAssay (NCATS).

For experiment [1], the target named is Rap guanine nucleotide exchange factor 3 (Homo sapiens) (UniProt O95398). Put plainly: Confirmatory qHTS for antagonist of cAMP-regulated guanine nucleotide exchange factor 3 (EPAC1) (AID 1645880). Also: nearly all actives have a fitted effect of over 55% in size. Also: potency is read from the fitted curve at half-maximal effect. In a few lines: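 Released BODIPY-GDP fluoresces less than Rap1-bound BODIPY-GDP; the signal is followed at 480/540 nm at 5-min intervals over 30 min, after 5 min at room temperature. Reactions contain 100 nM EPAC1, 250 nM RAP1B-BODIPY-GDP and 50 uM GDP; results are normalized to ATA and DMSO.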
Rap guanine nucleotide exchange factor 3 (Homo sapiens), sequence (O95398 whole entry, looked up): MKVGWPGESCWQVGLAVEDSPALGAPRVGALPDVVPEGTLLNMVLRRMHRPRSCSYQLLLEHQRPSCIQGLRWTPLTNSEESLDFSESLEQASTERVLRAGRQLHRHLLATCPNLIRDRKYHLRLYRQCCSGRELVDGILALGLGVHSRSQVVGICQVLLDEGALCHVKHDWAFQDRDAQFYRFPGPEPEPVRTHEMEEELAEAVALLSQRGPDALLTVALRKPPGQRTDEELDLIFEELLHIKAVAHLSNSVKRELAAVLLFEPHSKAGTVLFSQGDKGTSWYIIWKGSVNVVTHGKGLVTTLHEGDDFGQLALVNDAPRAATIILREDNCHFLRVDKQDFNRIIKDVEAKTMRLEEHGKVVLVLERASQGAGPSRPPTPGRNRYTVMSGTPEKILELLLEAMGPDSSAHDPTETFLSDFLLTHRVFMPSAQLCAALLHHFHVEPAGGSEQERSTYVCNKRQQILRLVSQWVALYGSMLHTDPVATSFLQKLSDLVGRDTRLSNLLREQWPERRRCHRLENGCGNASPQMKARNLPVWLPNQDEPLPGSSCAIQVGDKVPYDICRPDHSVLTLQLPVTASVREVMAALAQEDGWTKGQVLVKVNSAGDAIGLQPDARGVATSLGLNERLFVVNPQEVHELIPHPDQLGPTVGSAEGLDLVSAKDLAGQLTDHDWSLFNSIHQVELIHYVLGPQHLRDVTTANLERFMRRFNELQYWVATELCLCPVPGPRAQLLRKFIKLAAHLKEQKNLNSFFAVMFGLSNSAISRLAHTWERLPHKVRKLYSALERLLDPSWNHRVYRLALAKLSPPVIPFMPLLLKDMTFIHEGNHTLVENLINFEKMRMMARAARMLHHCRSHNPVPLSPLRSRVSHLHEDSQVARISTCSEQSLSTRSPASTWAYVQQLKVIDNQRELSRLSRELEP
For orientation: Quantitative high-throughput screening tests each substance at several concentrations.

Experiment [2] shares this target. Put plainly: Confirmatory qHTS for agonist of cAMP-regulated guanine nucleotide exchange factor 3 (EPAC1) (AID 1645881). Also: nearly all actives have a fitted effect of over 75% in size. Also: potency is read from the fitted curve at half-maximal effect.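 As to activation: EPAC1 catalysed release of BODIPY-GDP from Rap1B seen as fluorescence loss; 100% = effect of cAMP agonist control.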
The target of experiment [3] is Rap guanine nucleotide exchange factor 4 (Homo sapiens) (UniProt Q8WZA2). Put plainly: Confirmatory qHTS for agonist of cAMP-regulated guanine nucleotide exchange factor 4 (EPAC2) (AID 1645884).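 Also: nucleotide exchange releases bodipy-GDP from Rap1 and this lowers its fluorescence; nearly all actives have a fitted effect of over 65% in size.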 Also: potency is read from the fitted curve at half-maximal effect. As to activation: % is scaled to controls: 0 for no effect and ±100 for the full control effect.
Rap guanine nucleotide exchange factor 4 (Homo sapiens), sequence (Q8WZA2 whole entry, looked up): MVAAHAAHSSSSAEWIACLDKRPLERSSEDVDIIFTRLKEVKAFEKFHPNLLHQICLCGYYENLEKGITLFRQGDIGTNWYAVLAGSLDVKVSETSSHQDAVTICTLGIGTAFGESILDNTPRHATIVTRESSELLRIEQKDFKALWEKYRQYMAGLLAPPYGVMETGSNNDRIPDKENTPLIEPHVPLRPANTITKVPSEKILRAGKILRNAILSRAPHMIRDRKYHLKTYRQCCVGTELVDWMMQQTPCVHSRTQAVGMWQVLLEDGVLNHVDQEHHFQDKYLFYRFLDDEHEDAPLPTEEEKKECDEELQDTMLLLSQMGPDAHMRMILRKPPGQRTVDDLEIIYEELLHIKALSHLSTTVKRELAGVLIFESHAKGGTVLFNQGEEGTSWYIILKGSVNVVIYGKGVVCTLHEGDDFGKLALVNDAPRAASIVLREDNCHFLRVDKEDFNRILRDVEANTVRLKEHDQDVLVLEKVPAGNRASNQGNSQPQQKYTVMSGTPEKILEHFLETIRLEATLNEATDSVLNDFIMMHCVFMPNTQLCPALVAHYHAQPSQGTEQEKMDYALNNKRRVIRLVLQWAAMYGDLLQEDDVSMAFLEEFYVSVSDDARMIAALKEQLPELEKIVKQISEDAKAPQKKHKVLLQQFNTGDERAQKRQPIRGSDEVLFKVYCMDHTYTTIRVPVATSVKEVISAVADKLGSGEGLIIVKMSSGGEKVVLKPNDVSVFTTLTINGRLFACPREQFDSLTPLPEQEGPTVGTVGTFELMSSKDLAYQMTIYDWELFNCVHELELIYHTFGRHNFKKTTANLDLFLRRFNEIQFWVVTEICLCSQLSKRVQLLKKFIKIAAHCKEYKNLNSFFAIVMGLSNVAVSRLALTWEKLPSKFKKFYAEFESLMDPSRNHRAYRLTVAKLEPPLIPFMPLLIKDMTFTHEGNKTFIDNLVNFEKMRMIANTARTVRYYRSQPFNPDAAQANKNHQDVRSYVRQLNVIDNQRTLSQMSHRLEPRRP
Experiment [4] has the same target. Nature of the experiment: Confirmatory qHTS for antagonist of cAMP-regulated guanine nucleotide exchange factor 4 (EPAC2) (AID 1645885). Also: nearly all actives have a fitted effect of over 25% in size. Also: potency is read from the fitted curve at half-maximal effect. As to activity change, negative = inhibition: % is scaled to controls: 0 for no effect and ±100 for the full control effect.
The target in experiment [5] is Rap guanine nucleotide exchange factor 3 (Homo sapiens) (UniProt O95398). Nature of the experiment: Counterscreen qHTS for antagonist of cAMP-regulated guanine nucleotide exchange factor 3 (EPAC1) (AID 1645888). Also: % of control where 0% means no effect. An outline of the steps: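 Rap1B-BODIPY-GDP 250 nM + GDP 50 uM; cpds 7-pt, final 9.74 nM–152 uM (activator mode) or from 7.32 nM upwards (inhibitor mode); RT; FI 480/540 nm at 5 and 30 min, then ± cAMP, reread.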
A general note: A counterscreen serves to expose hits that act by an unwanted route or on another target.

The structures appear in SMILES notation. Records with an inconclusive call do not appear. Values without a mark were called inactive. Calls of active or inactive are those of the source. Calls follow the shape of the dose curve; as a rule, active = well fitted curve in the direction sought with a large enough effect; inconclusive = small, poorly fitted or top-dose-only effect, or another doubt; inactive = no such curve, though single readings can be large; an effect the other way counts as inactive or inconclusive.

`O=C1C=CC(=O)c2c(O)c(N3CCN(CCOCCO)CC3)c(Br)c(O)c21`: the Potency in experiment [1] was 9.53 µM (active). Also, the Potency entry in experiment [2], in experiment [3], in experiment [4] and in experiment [5] was “inactive” throughout.

Turning to `COc1cc(S(=O)(=O)Nc2ccccc2C)ccc1Cl`, the Potency entry in experiment [1], in experiment [2], in experiment [3], in experiment [4] and in experiment [5] was “inactive” each time.

For `OC(c1ccc(Cl)c(Cl)c1)c1ncc(-c2ccc(Cl)cc2)[nH]1` (stereo not given), the Potency entry in experiment [1], in experiment [2] and in experiment [4] was “inactive” throughout. For the same compound, in experiment [3], the activation was -3.18% [at 17.1 µM, percent relative to cAMP agonist control]. Further, the activity change, negative = inhibition in experiment [5] is -2.17% [at 30.8 µM].

Consider `COc1ccc2oc(C(=O)N(C)CCOc3ccc(Cl)cc3)c(C)c2c1`, for which the Potency entry in experiment [1], in experiment [2] and in experiment [4] was “inactive” in each case. Moreover, the activation in experiment [3] was 7.19% [at 17.1 µM, percent relative to cAMP agonist control]. Moreover, in experiment [5], the activity change, negative = inhibition was -14.2% [at 30.8 µM].

In the case of `CN(C)S(=O)(=O)c1cccc(-c2nn(-c3ccccc3)cc2/C=C2\SC(=S)NC2=O)c1`, the Potency in experiment [1] was 21.3 µM (active); in experiment [4], 42.6 µM (active). The Potency entry in experiment [2], in experiment [3] and in experiment [5] was “inactive” each time.

Take `Cn1cc(CNCc2cn(C)nc2-c2ccc(C3CCCCC3)cc2)cn1`: the Potency entry in experiment [1], in experiment [2], in experiment [3], in experiment [4] and in experiment [5] was “inactive” each time.

For the compound `N#CCC(=O)Nc1sc2c(c1C(N)=O)CCCC2`, the Potency result in experiment [1], in experiment [2] and in experiment [4] was “inactive” in each case. The activation in experiment [3] was 10.1% [at 17.1 µM, percent relative to cAMP agonist control]. In experiment [5], the activity change, negative = inhibition was -6.4% [at 30.8 µM].

With `CCOC(=O)c1ccc(N2C(=O)c3n[nH]c(-c4ccco4)c3C2c2ccccc2OC)cc1` (stereo not given), the Potency in experiment [1] was 75.7 µM (active). In addition, the Potency entry in experiment [2], in experiment [3], in experiment [4] and in experiment [5] was “inactive” throughout.

On to `Cc1c(Cl)ccc2c(C(=O)O)cc(-c3ccccc3)nc12`, for which the Potency result in experiment [1], in experiment [2] and in experiment [4] was “inactive” each time. Besides, the activation in experiment [3] is 9.62% [at 17.1 µM, percent relative to cAMP agonist control]. Also, the activity change, negative = inhibition in experiment [5] is 5.51% [at 30.8 µM].

For the compound `COc1ccccc1C(=O)Nc1ccccc1C(=O)OCc1cc(=O)n2c(C)csc2n1`, the Potency result in experiment [1], in experiment [2], in experiment [3], in experiment [4] and in experiment [5] was “inactive” throughout.

On to `CCOC(=O)Cc1nnc(NC(=O)CSc2nnc3c(n2)[nH]c2ccccc23)s1`, for which, in experiment [1], the Potency was 44.7 µM (active). Moreover, the Potency entry in experiment [2] and in experiment [4] was “inactive” in each case. In addition, in experiment [3], the activation was 6.98% [at 17.1 µM, percent relative to cAMP agonist control]. Also, the activity change, negative = inhibition in experiment [5] is -37.4% [at 30.8 µM].

Regarding `CCN(CC(=O)Nc1ccccc1C(F)(F)F)C(=O)c1cc2c(s1)CCCCC2`, the Potency result in experiment [1], in experiment [2], in experiment [3], in experiment [4] and in experiment [5] was “inactive” throughout.

With `O=C(COC(=O)CSc1ccc([N+](=O)[O-])cc1)NCc1cccs1`, the Potency result in experiment [1], in experiment [2], in experiment [3], in experiment [4] and in experiment [5] was “inactive” each time.

Regarding `COc1ccc(C2=NN(c3nc4ccccc4s3)C(=O)C2)cc1`, the Potency in experiment [1] was 75.7 µM (active). In addition, the Potency result in experiment [2], in experiment [3], in experiment [4] and in experiment [5] was “inactive” in each case.

For the compound `CCOC(=O)c1[nH]c(C)c(C(=O)NC(C)(C)C)c1C`, the Potency result in experiment [1], in experiment [2], in experiment [3], in experiment [4] and in experiment [5] was “inactive” each time.

In the case of `COc1ccc(S(=O)(=O)N2CCOC23CCN(S(=O)(=O)c2cc(F)ccc2F)CC3)cc1`, the Potency entry in experiment [1], in experiment [2] and in experiment [4] was “inactive” each time. In experiment [3], the activation was 4.71% [at 17.1 µM, percent relative to cAMP agonist control]. Also, in experiment [5], the activity change, negative = inhibition is -8.89% [at 30.8 µM].

As to `OC1(c2ccccc2)CC(c2ccccc2)c2ccccc2O1` (stereo not given), the Potency result in experiment [1], in experiment [2] and in experiment [4] was “inactive” throughout. For the same compound, the activation in experiment [3] was 1.28% [at 17.1 µM, percent relative to cAMP agonist control]. In addition, the activity change, negative = inhibition in experiment [5] is -2.96% [at 30.8 µM].

For the compound `OC1CCN(c2c3c(nc4cc(-c5cccc(F)c5)nn24)CCCC3)CC1`, the Potency entry in experiment [1], in experiment [2], in experiment [3], in experiment [4] and in experiment [5] was “inactive” in each case.

In the case of `Cc1cccc(C)c1Nc1c(-c2ccccc2F)nc2cccc(C)n12`, the Potency in experiment [1] was 75.7 µM (active). The Potency entry in experiment [2], in experiment [3], in experiment [4] and in experiment [5] was “inactive” throughout.

In the case of `CC1Cc2cc(/C=C3/SC(=S)NC3=O)ccc2O1` (stereo not given), the Potency in experiment [1] was 30.1 µM (active). Moreover, the Potency entry in experiment [2], in experiment [3], in experiment [4] and in experiment [5] was “inactive” each time.

For `Cn1c(SCc2c(Cl)cccc2Cl)nnc1-c1ccc2nonc2c1`, the Potency entry in experiment [1], in experiment [2] and in experiment [4] was “inactive” in each case. In experiment [3], the activation was 10.1% [at 17.1 µM, percent relative to cAMP agonist control]. Further, the activity change, negative = inhibition in experiment [5] is -10.9% [at 30.8 µM].

Take `O=C(Cc1ccccc1Cl)Nc1ccc(S(=O)(=O)Nc2nccs2)cc1`: the Potency entry in experiment [1], in experiment [2], in experiment [3], in experiment [4] and in experiment [5] was “inactive” in each case.

Turning to `COc1ccc2c(c1)CC/C(=C\Nc1ccc3c(c1)OCO3)C2=O`, the Potency result in experiment [1], in experiment [4] and in experiment [5] was “inactive” throughout. For the same compound, the Potency in experiment [2] was 112 µM (active); in experiment [3], 100 µM (active).
